Assay outcomes (PubChem BioAssay)
Sampled rows, rich in hits. Any-hit rate of the full collection: about 21%.
Cycloheximide cs = Cycloheximide Counterscreen for Small Molecule Inhibitors of Shiga Toxin; AID 2314, 2010; max response, %; 300,000 tested, 12% active; cell reporter, cycloheximide protein synthesis inhibition counterscreen; in the data active = max response mostly above about 13%, no sharp cut-off; inactive = mostly below about 14%; also: read at 38.3 µM for the half of the compounds with a filed dose; 0% is about no effect
SARS PLP yeast = qHTS of Yeast-based Assay for SARS-CoV PLP | S. cerevisiae expressing SARS-CoV PLpro, growth rescue | Potency, µM (titrated, usually from 32.9 µM), for inactives: at the top dose activity, positive = growth rescue, actives largely listed as activators | AID 485353, 2010 | 330,000 tested, 0.19% active; calls by dose curve; also: potency is read from the fitted curve at half-maximal effect; 0% is about no effect; nearly all actives have a fitted effect of over 55% in size
Shiga toxin inh = A qHTS for Small Molecule Inhibitors of Shiga Toxin; Vero cells, Shiga toxin protein synthesis inhibition reporter; 290,000 tested, 9.2% active; inhibition, % at 38.7 µM; in the data active = inhibition mostly above about 28%, no sharp cut-off; inactive = mostly below about 43%; also: 0% is about no effect
Pf growth 96h = Primary qHTS for delayed death inhibitors of the malarial parasite plastid, 96 hour incubation | P. falciparum luciferase reporter growth, 96 h | 320,000 tested, 6.9% active | Potency, µM (highest dose often 28.7 µM), without a hit: at the highest dose activity change, negative = inhibition, most hits filed as inhibitors; also: potency is read from the fitted curve at half-maximal effect; % is scaled to controls: 0 for no effect and ±100 for the full control effect
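P. falciparum expressing integrated firefly luciferase, in erythrocytes at 2% hematocrit, 0.05% parasitemia, incubated with compounds 96 h at 37 C, 5% CO2. Growth inhibition read as loss of luminescence; two-generation exposure targets delayed-death apicoplast inhibitors.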
NS1 inh = qHTS Assay for Inhibitors of Influenza NS1 Protein Function. Potency, µM (series often up to 46.1 µM), inactives show top-dose activity, positive = more growth. 270,000 tested, 0.4% active. AID 2326, 2010; calls by dose curve; also: potency is read from the fitted curve at half-maximal effect; actives are rising curves; nearly all actives have a fitted effect of over 50% in size
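S. cerevisiae expressing influenza A NS1, grown in glucose, washed, then diluted 1:100 into pH 6.0 -URA galactose medium with 23 nl compound. Growth recovery read as OD600; NS1-free strain serves as control.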
Pf growth 48h = Primary qHTS for delayed death inhibitors of the malarial parasite plastid, 48 hour incubation. P. falciparum luciferase growth in erythrocytes, 48 h. Potency, µM (titrated, usually from 28.7 µM), for inactives: top-dose activity change, negative = inhibition, hits mostly inhibitors. AID 504832, 2011. 310,000 tested, 5.9% active; also: potency is read from the fitted curve at half-maximal effect; % is scaled to controls: 0 for no effect and ±100 for the full control effect
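Read-out is firefly luciferase luminescence from an integrated reporter in P. falciparum, so falling signal marks reduced parasite growth. Infected erythrocytes were at 2% hematocrit and 0.1% parasitemia (final) in Albumax-supplemented RPMI 1640.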
Numbers without * were called inactive; i = inactive; ? = inconclusive; nt = no result shown; [ ] = dose if it differs, or a comment. Unless noted, calls follow the shape of the dose curve; as a rule, active = well fitted inhibition curve with a large enough effect; inconclusive = small, poorly fitted or top-dose-only effect, or another doubt; inactive = no such curve, though single readings can be large or run the other way.

SMILES	Cycloheximide cs	SARS PLP yeast	Shiga toxin inh	Pf growth 96h	NS1 inh	Pf growth 48h
COCCOC(=O)CSc1ncccc1-c1nc2cc(C)c(C)cc2[nH]1	33*	-13%	71	15%	nt	118%
COc1cc(-c2nc3ccccn3c2N)ccc1O	-2	8%	-2	1.7µM*	27%	1%
CCc1ccc(NC(=O)Cc2ccc(OC)cc2)cc1	28*	-18%	41*	112%	-5%	49%
CCc1cc(C(=O)N2CCCC(CCC(=O)N3CCN(c4ccccn4)CC3)C2)no1 (configuration not stated)	-2	0%	6	-9%	-1%	-23%
CC(=O)c1sc2nsc(SCCN3CCOCC3)c2c1N	22	1%	28*	-28%	6%	0%
O=C(c1cc2cc(Br)ccc2[nH]1)N1CCC2(CC1)OCCO2	28*	-3%	46	?	-11%	?
CC12CCC(c3nnc(SCc4ccc(Cl)cc4)nc31)C2(C)C (configuration not stated)	-1	-18%	13	4.1µM*	-3%	-12%
O=C(CSc1nccc(=O)[nH]1)NN(c1ccccc1)c1ccccc1	-4	0%	-10	41%[1.15 µM]	8%	17%[1.15 µM]
COc1ccc(C(=O)NC2=NCCS2)cc1	73*	-1%	68*	106%	-5%	222%
COc1cccc(-c2onc3ccc(C(C)=O)cc23)c1	15*	0%	31	12%	0%	-8%
COc1ccc(-c2noc(CN(C)C(=O)c3ccco3)n2)cc1	23	1%	35	12%	1%	19%
O=C(c1ccsc1)N1CCCC(N2CCN(c3cccc(Cl)c3)CC2)C1 (configuration not stated)	12	0%	18	5%	-19%	?
CCOC(=O)C1=C(C)NC(=NC)SC1c1ccccc1 (configuration not stated)	9	-1%	11	4%	0%	-27%
O=S(=O)(Oc1ccc(Cl)cc1)c1cccc2cccnc12	16*	-4%	35	64%	-37%	16%
CCCCC1=CC2=CC(=O)C(C)(OC(=O)CC)C(=O)C2=CN1C1CCCCC1 (configuration not stated)	-3	1%	-7	9.3µM*	-2%	?
O=C(CN1CCN(c2ccccn2)CC1)Nc1nc2ccccc2s1	12	-7%	59	?	-33%	?
O=C1C=C(/C=C/c2ccccc2)C[C@@H](c2ccc3c(c2)OCO3)C1	nt	4%	nt	2%	nt	-4%
O=[N+]([O-])c1ccccc1/C=C/c1ccc2ccccc2n1	40*	-11%	48*	?	-21%	21%
CC(C)CN(CC(C)C)C(=O)c1cc(S(=O)(=O)N2CCCCC2)c[nH]1	-3	-1%	10	?	1%	?
O=C(NCc1ccco1)C(c1cccs1)N(C(=O)C1COc2ccccc2O1)c1cccc(O)c1 (configuration not stated)	12	-2%	16	?	-11%	10µM*
CN1C(=O)COc2ccc(C(=O)c3oc4ccccc4c3-c3cnc4c(c3)COc3ccccc3-4)cc21	-2	10%	-3	6%	13%	?
CCCN(C(=O)CSc1cc(-c2ccccc2)c2ccc(OC)cc2n1)C1CCS(=O)(=O)C1 (configuration not stated)	1	6%	-17	9.3µM*	23%	?
O=C(C1CCN(S(=O)(=O)c2cccs2)CC1)N1CCCCC1	35*	0%	37*	0%	-50%	31%
COc1ccc(OC)c(NC(=O)c2nnn(CCc3ccccc3)c2N)c1	-8	0%	-5	-3%	5%	nt
CCS(=O)(=O)c1cccc(C(=O)N2CCN(c3nc4c(C)ccc(Cl)c4s3)CC2)c1	9	nt	0	nt	nt	nt
SMILES	Cycloheximide cs	SARS PLP yeast	Shiga toxin inh	Pf growth 96h	NS1 inh	Pf growth 48h
O=C(Nc1cc([N+](=O)[O-])ccc1F)c1ccc2ccccc2c1	5	-2%	4	?	-5%	53%
CCCCn1c(N)c(N(CCOC)C(=O)C2CCN(c3ncnc4sc(C)c(C)c34)CC2)c(=O)[nH]c1=O	nt	-2%	nt	12µM*	nt	12µM*
O=S(=O)(NCC1CCC(NS(=O)(=O)c2c(F)cccc2F)CC1)c1ccc2c(c1)OCCO2 (configuration not stated)	nt	-11%	nt	?	nt	?
CC1CCCN(S(=O)(=O)c2ccc(C(=O)Nc3nnc(-c4ccco4)o3)cc2)C1 (configuration not stated)	-1	1%	-6	?	-9%	12µM*
C#CCn1c(=NC(=O)CSCC(=O)N2CCOCC2)sc2ccccc21	-2	-9%	-3	-21%	4%	19%
Cc1ccc(CSCC(=O)NCc2ccc(F)cc2)cc1	16	-5%	-1	?	nt	11%
CCOC(=O)C1(CC2CCCCO2)CCN(Cc2cc3ccccc3[nH]2)CC1 (configuration not stated)	-1	1%	7	?	1%	31%
Cc1cccc(-c2ncc(CN3CCN(CCC(C)C)C(CCO)C3)cn2)c1 (configuration not stated)	1	0%	13	?	-4%	?
CN(C)/C=C1\N=C(c2ccc(Cl)cc2Cl)OC1=O	21*	2%	20	nt	-10%	nt
CCCCc1ccc(CC(=O)O)cc1	-2	-1%	-7	17%	-166%	23%
Cc1ccc(-c2nc3cc(NS(=O)(=O)c4ccc(C)cc4)ccc3o2)cc1	8	-23%	13	?	-48%	nt
COc1ccc(NC(=O)c2oc3ccccc3c2NC(=O)C2CC2)cc1OC	7	-2%	34	12µM*	-13%	?
CCn1c(SCc2ccccc2)nnc1C1CCCCC1	0	18%	-28	9.3µM*	-18%	?
CC(C)C(NC(=O)c1ccc(F)cc1)C(=O)N1CCN(c2ccccn2)CC1 (configuration not stated)	nt	2%	nt	nt	nt	nt
Cc1ccccc1NC(=O)Nc1cnccn1	9	?	74	2%	-12%	18%
Cc1cccc(OCC(=O)NC(=S)N2CCCc3ccccc32)c1	35*	-2%	i	9.3µM*	15%	?
